Measured values from PubChem BioAssay AID717 (Columbia University Molecular Screening Center, 2007).
The whole screen tested about 91,000 compounds, of which about 40 (0.04%) were called active. No stated cut-off is given here; in the data, active means activation above about 37%; inactive means the rest. Only a sample is shown.

What follows are compounds tested against Bifunctional epoxide hydrolase 2 (Homo sapiens) (UniProt P34913) (assay: sEH enzyme activity enhancers – biochemical, human sEH, primary screen (AID 717)). Conditions: purified human sEH enzymatic activity, activator screen; at 2 µM; stronger effect = higher value.
Chain of Bifunctional epoxide hydrolase 2 (Homo sapiens) (P34913 whole entry, looked up): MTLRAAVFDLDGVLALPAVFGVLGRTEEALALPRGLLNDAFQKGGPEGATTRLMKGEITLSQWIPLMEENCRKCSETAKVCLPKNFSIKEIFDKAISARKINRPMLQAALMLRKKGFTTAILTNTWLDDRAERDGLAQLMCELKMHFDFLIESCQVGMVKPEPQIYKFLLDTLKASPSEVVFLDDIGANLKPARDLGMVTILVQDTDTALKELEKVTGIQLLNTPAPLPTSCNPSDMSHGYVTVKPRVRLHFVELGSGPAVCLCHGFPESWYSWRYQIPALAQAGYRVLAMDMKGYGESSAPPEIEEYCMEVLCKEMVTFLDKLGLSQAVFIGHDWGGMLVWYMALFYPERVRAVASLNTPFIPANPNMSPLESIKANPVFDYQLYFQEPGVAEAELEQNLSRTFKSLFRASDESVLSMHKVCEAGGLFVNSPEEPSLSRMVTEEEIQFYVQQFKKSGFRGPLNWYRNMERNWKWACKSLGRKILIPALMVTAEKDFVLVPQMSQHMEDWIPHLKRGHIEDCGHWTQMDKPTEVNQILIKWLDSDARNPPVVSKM

activation, inactive:
O=C(CCC(=O)OCc1cccc(C(=O)Oc2ccccc2)c1)Nc1cccc2ccccc12 -9.6%
O=C(CSCc1c(Cl)cccc1Cl)NN1C(=O)c2ccccc2C1=O -21.2%
Cc1ccc(N2C(=O)C(Cc3ccccc3)NC2=S)cc1 (stereo not drawn) -3.9%
COc1ccc(NC(=O)CSc2nc(N)c(-c3ccccc3)c(=O)[nH]2)cc1 -3.7%
Cc1nn(C)c(Oc2ccccc2)c1[N+](=O)[O-] -3%
O=C(CSc1ccc(/C=N/NC(=O)c2cccc(F)c2)o1)Nc1ccccc1 -79%
CCOc1c2ccc(C(=O)NCc3ccc(OC(F)(F)F)cc3)cc2nn1C -0.5%
CC1=NN(C(=O)c2ccccc2Br)C(O)(c2cccnc2)C1 (stereo not drawn) -13.7%
Cc1nn(-c2ccccn2)c2c1C(c1ccncc1)C1=C(CC(C)(C)CC1=O)N2 (stereo not drawn) 3.8%
Cc1ccc(Oc2ccc3c(c2)C(=O)N(c2cccc4cccnc24)C3=O)cc1 -10.3%
Cc1cc(C)c2c(-n3cccc3)c(C(=O)NNS(=O)(=O)c3ccc(F)cc3)sc2n1 11.1%
Cc1nn(C)cc1C(=O)NNC(=S)Nc1ccc(Cl)cc1 -12.9%
O=C(NC1=NCCS1)[C@H](Cc1ccccc1)N1C(=O)c2ccccc2C1=O -7.6%
CCCCNC(=O)CCn1c(=S)[nH]c2cc3c(cc2c1=O)OCO3 -13.6%
O=C(c1cccc(F)c1)N1CCN(c2ccc([N+](=O)[O-])c(N3CCCCC3)c2)CC1 -8.2%
COc1ccc(N(CC(=O)N/N=C/c2cccc3c2OCCO3)S(=O)(=O)c2ccc(NC(C)=O)cc2)cc1 5.2%
COc1ccccc1-c1n[nH]c2c1[C@H](C)CC[C@H]2C(C)C 15.1%
COc1cccc2c1OCC(C(=O)NCc1ccc(Cl)cc1Cl)=C2 -78.6%
COc1ccc([N+](=O)[O-])cc1NC(=O)CCc1ccccc1 -7.7%
CCn1c2ccccc2c2cc(NC(=O)C/C(C)=N/NC(=O)c3ccccc3N)ccc21 -2.8%
COc1ccccc1CSc1nc2ccccc2[nH]1 2.2%
O=C(CNC(=O)c1ccccc1)NCC(=O)OCc1ccc(Cl)cc1 5.3%
c1ccc(-n2nnnc2NC2CCCCCC2)cc1 12.5%
COc1ccc(C(=O)NC(=S)Nc2ccccc2N2CCN(S(C)(=O)=O)CC2)cc1OC -12%
Cc1nnc(NC(=O)CSc2nc(C3CCCCC3)nc3ccccc23)s1 1.6%
Cc1c(C(=O)OC(C)C)sc(NC(=O)c2cccnc2)c1C#N -4.7%
Cc1ccc(NC(=S)Nc2ncccc2C)c(C)c1 -5.2%
CCOC(=O)C1CN(S(=O)(=O)c2ccc(F)cc2)C1 6.7%
CCCC(=O)NC(Nc1ccccc1OC)C(Cl)(Cl)Cl (stereo not drawn) -3.9%
CC(C)C(=O)OCC(=O)Nc1ccc2c(c1)CCC2 -1.7%
Cc1ccc(S(=O)(=O)N(CC(=O)N/N=C/c2ccc(F)cc2)c2cccc3cccnc23)cc1 6.1%
N#Cc1c(C(F)(F)F)cc(-c2ccccc2)nc1SCC(=O)N1CCOCC1 0.7%
N#C/C(=C1/CCCN1)c1ccccn1 -2.3%
Cc1cc(C)cc(OCC(=O)NNC(=O)c2cc3ccccc3oc2=O)c1 2%
CCC(=O)NC(NCC1CCCO1)C(Cl)(Cl)Cl (stereo not drawn) 2.5%
O=C(CCc1ccc(S(=O)(=O)N2CCOCC2)cc1)Nc1ccc2ccccc2c1 -20.5%
O=C(CCCOc1ccccc1)NCc1ccco1 -2.8%
COc1ccc(C(=O)N2CCc3cc(OC)c(OC)cc3C2c2cccc([N+](=O)[O-])c2)cc1 (stereo not drawn) 2.1%
Cc1cc(-c2cccs2)nc(-n2cccc2)n1 -0.3%
CCN(CC)CCNc1ccc(Cl)cc1[N+](=O)[O-] -8.3%
Cc1ccccc1NC(=O)C(C)c1ccc(-c2ccccc2)c(F)c1 (stereo not drawn) -9.7%
CCOc1ccc(Nc2nc(Cc3nnc(SCC(=O)NC4CCCC4)n3C)cs2)cc1 -12.4%
C=CCn1c(Cn2nnc3ccccc32)nnc1SCC(=O)N/N=C/c1cc(Br)cc(OC)c1O -14.1%
CC12c3ccccc3C(c3ccccc31)C1C(=O)N(Cc3cccnc3)C(=O)C12 (stereo not drawn) -9.7%
CNS(=O)(=O)c1cnccc1N1CCN(c2cccc(C)c2)CC1 -13.7%
COc1ccc(Cl)cc1NC(=O)CN(C)C(=O)CNC(=O)C12CC3CC(CC(C3)C1)C2 -13.2%
Cc1ccccc1C(=O)N1CCC(C(=O)Nc2ccc(S(=O)(=O)N(C)C(C)C)cc2)CC1 -83.3%
Nc1c(-c2ccc(F)cc2)cnc2ncnn12 -1.1%
COC(=O)c1ccc(C(=O)OC)c(NC(=S)N2CCCCC2)c1 1.5%
O=C(CSc1nc2ccccc2o1)N1c2ccccc2Sc2ccc(Cl)cc21 6.7%
Cc1ccccc1OCc1nnc(SCC(=O)N2c3ccccc3Sc3ccc(Cl)cc32)o1 1%
COc1ccc(CCNC(=O)COC(=O)c2ccc[nH]c2=O)cc1 3.2%
CC1CC(C)CN(C/C=C/c2ccccc2[N+](=O)[O-])C1 (stereo not drawn) -2.6%
O=C(CSCc1ccc([N+](=O)[O-])cc1)NCCSCc1ccccc1 -17.4%
O=C1c2ccccc2C(=O)c2c1cccc2N1CCN(Cc2ccccc2)CC1 33.6%
O=S(=O)(c1ccc(F)cc1)n1ccc(-c2cnc(-c3ccccc3)s2)n1 8.1%
O=c1[nH]n(-c2cccc(Cl)c2)c2ncccc12 0.8%
CC(=O)Nc1ccccc1C(=O)C(=O)Nc1ccc(F)cc1 21.4%
Cc1noc(C)c1C(=O)N(CC(=O)NC1CCCC1)Cc1ccccc1F 5.6%
COc1cccc(NC(=O)C2c3cc(OC)c(OC)cc3C(=O)N(C)C2c2cccnc2)c1 (stereo not drawn) 4.9%
Cc1cccc(-n2cnc(C(=O)Nc3cccnc3)c2)n1 7.2%
CC(C)C(NS(=O)(=O)c1cccs1)C(=O)Nc1nc(C(C)(C)C)cs1 (stereo not drawn) -6%
c1ccc2c(C[n+]3csc4ccccc43)cccc2c1 12.2%
c1ccc(-c2ccnc3nc(-n4cccc4)nn23)cc1 3.1%
COc1cccc(/C=N/NC(=O)C(=O)N2CCCC2)c1 7.2%
CC(C)CC(=O)N1CCC(O)(CS(=O)(=O)Cc2ccccc2)CC1 0.4%
NC(=O)COc1ccc(/C=N/NC(=O)C2CCCN2S(=O)(=O)c2ccc(Cl)cc2)cc1 (stereo not drawn) -1.2%
O=C(O)COc1ccc(-c2nccc(-c3cccs3)n2)cc1 -9.3%
O=C(CSc1ncnc2c1cnn2CCc1ccccc1)Nc1ccc(F)cc1 -20.6%
CN(C)/C=C(\C#N)C(=O)c1cccnc1Oc1ccc(F)cc1F -10.7%
Cc1ccc2c(c1)-c1c(ssc1=S)C(C)(C)N2C(=O)CN1C(=O)c2ccccc2C1=O 25.4%
Cn1nc([N+](=O)[O-])nc1Sc1ccc(C(C)(C)C)cc1 -5.2%
Cc1sc(NC(=S)NC(=O)c2cccs2)nc1-c1ccc(CC(C)C)cc1 17.5%
Cc1ccc(C)c(NC(=O)C2Cc3ccccc3CN2C(=O)OCc2ccccc2)c1 (stereo not drawn) 7.9%
COC(=O)c1c(-c2cccs2)csc1NC(=O)CSc1ncnc2sc(C)c(C)c12 -7%
Cc1cc([N+](=O)[O-])ccc1NCc1cccc([N+](=O)[O-])c1 2.8%
O=S(=O)(/N=C(/Nc1ccccn1)c1ccccc1)c1ccc(Cl)cc1 -19.7%
N/C(=N\OC(=O)c1cc(-c2ccccc2)nc2ccccc12)c1ccncc1 3%
Cc1cc2cc3c(N)[nH]nc3nc2cc1C -5.4%
O=C(/C=C/c1cccs1)c1cc(Cl)ccc1OC(=O)N1CCOCC1 7.4%
O=C(O)c1ccccc1NC(=S)NC(NC(=O)c1ccccc1[N+](=O)[O-])C(Cl)(Cl)Cl (stereo not drawn) -9.3%
Cc1c(Br)c([N+](=O)[O-])nn1C(C)C(=O)Nc1nccs1 (stereo not drawn) 6.6%
CN(C)/C=C/C(=O)c1ccccc1F -11.3%
COC(=O)CN(C(=S)Nc1ccc(Cl)cc1)C1CC(=O)N(c2ccc(OC)cc2)C1=O (stereo not drawn) -11.8%
Cc1ccc(-c2nnc(C)c(N3CC(C)OC(C)C3)n2)cc1 (stereo not drawn) -0.3%
COc1ccc(-c2c(C(C)=O)c(C)nc3sc4c(=O)n(-c5ccc(C)cc5)nnc4c23)cc1 -1.9%
O=C(ON=C1CCN(S(=O)(=O)c2ccccc2)CC1)c1ccc(Cl)cc1 0.1%
N#C/C(=C(/O)Cc1cccc2ccccc12)c1nc2ccccc2s1 13.6%
NS(=O)(=O)c1ccc(Nc2nc(-c3ccccc3)cs2)cc1 -4.9%
CS(=O)(=O)N(CC(=O)Nc1ccc(F)cc1F)c1cccc([N+](=O)[O-])c1 -2.8%
O=C(Nc1cc(C(F)(F)F)ccc1Cl)c1cc2nc3c(c(C(F)(F)F)n2n1)CCCC3 -7.1%
COc1ccc(/C=C2\CCCC3C2=NN(C(=O)c2scnc2C)C3c2ccc(OC)cc2)cc1 (stereo not drawn) 12.7%
O=C(c1ccccc1)C(Cn1cncn1)C(Sc1ccccc1)c1ccccc1 (stereo not drawn) 3.9%
